AC50 and outcome data for 7 molecules are collected here from PubChem BioAssay (EPA / NIEHS).

Assay [1] concerns the target human RAR-related Orphan Receptor gamma (RORg), RORC (gene 6097) (UniProt P51449). As to the kind of experiment: ATG_RORg_TRANS: Attagene TRANS-FACTORIAL HepG2 Assay for human RAR-related Orphan Receptor gamma (RORg) (AID 2283011; active = hit-call score of the fitted dose curve at least 0.9, where 1 is the maximum;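 as to AC50: potency for induction of reporter transcripts above DMSO so activators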). In a few lines: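 Chimeric RORg-Gal4 transactivation in transfected HepG2; 24 h exposure; RT-PCR/capillary electrophoresis readout of reporter mRNA, DMSO baseline.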

Assay [2] concerns the target Retinoic acid receptor RXR-alpha (Homo sapiens) (UniProt P19793). As to the kind of experiment: ATG_RXRa_TRANS: Attagene TRANS-FACTORIAL HepG2 Assay for human Retinoid X Receptor alpha (RXRa) (AID 2283012; active = hit-call score of the fitted dose curve at least 0.9, where 1 is the maximum). In a few lines:
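Transient transfection of human HepG2 with multiple GAL4-UAS reporter constructs; 24 h compound exposure; total RNA isolated, reverse-transcribed, PCR-amplified, 6-FAM labelled, HpaI-cut, resolved by capillary electrophoresis. Positive-direction fit versus DMSO.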

In assay [3] the target is human Thyroid Receptor alpha (THRa1), THRA (gene 7067) (UniProt P10827). Put plainly: ATG_THRa1_TRANS: Attagene TRANS-FACTORIAL HepG2 Assay for human Thyroid Receptor alpha (THRa1) (AID 2283014; active = hit-call score of the fitted dose curve at least 0.9, where 1 is the maximum). In a few lines: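 Measured here is mRNA from a GAL4-UAS reporter in transfected HepG2 cells carrying a Gal4-fused receptor, 24 h post-dose. DMSO served as negative control and baseline.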
Sequence of human Thyroid Receptor alpha (THRa1), THRA (gene 7067) (P10827 whole entry, looked up, the tested form may be a part): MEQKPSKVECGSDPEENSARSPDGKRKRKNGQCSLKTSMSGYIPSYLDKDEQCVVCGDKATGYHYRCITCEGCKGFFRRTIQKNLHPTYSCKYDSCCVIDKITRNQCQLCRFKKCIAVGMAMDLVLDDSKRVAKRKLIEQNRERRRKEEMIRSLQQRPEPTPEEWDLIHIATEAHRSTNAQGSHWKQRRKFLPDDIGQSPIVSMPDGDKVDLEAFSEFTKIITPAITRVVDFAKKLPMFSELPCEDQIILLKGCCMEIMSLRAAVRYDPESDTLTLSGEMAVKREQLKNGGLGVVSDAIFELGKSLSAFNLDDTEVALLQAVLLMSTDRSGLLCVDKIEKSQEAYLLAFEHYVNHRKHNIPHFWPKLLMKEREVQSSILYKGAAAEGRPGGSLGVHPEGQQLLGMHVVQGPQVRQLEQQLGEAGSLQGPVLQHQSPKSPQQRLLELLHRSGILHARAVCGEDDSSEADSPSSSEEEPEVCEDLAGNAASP

Read-out in assay [4]: E-selectin (Homo sapiens) (UniProt P16581)
Put plainly: BSK_3C_Eselectin: BioMAP Diversity Plus: 3C Assay for Eselectin Biomarker Activity (AID 2283015).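 As to outcome: cell surface E-selectin protein quantified by ELISA 24 h after dosing.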 Conditions: primary human endothelial cells (HUVEC); actives raise or lower the signal. In short, it runs like this: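 Endpoint derived by bidirectional fitting against DMSO vehicle; signal is ELISA-detected E-selectin from primary HUVEC at 24 h post-dosing, with parallel SRB staining (0.1% SRB, 560 nm) flagging cytotoxicity.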

Read-out in assay [5]: Interleukin-1 alpha (IL1a), IL1A (gene 3552)
Put plainly: BSK_BE3C_IL1a: BioMAP Diversity Plus: BE3C Assay for Interleukin-1 alpha (IL1a) Biomarker Activity (AID 2283016). Conditions: primary human bronchial epithelial cells; actives raise or lower the signal. In short, it runs like this: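 BE3C primary human bronchial epithelium; cpd 24 h; IL-1a by ELISA; bidirectional fit vs DMSO; parallel SRB (0.1% SRB, 10% TCA fix, 560 nm) for cytotoxicity.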

Read-out in assay [6]: Monocyte Chemoattractant Protein-1 (MCP1), CCL2 (gene 6347)
As to the kind of experiment: BSK_3C_MCP1: BioMAP Diversity Plus: 3C Assay for Monocyte Chemoattractant Protein-1 (MCP1) Biomarker Activity (AID 2283017). The conditions noted are these: primary human endothelial cells (HUVEC); actives raise or lower the signal. In short, it runs like this:
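Using human vascular primary endothelium, researchers measured MCP-1 by ELISA 24 h after treatment, with DMSO serving as negative control for bidirectional fitting.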

Read-out in assay [7]: Monocyte Chemoattractant Protein-1 (MCP1), CCL2 (gene 6347)
Put plainly: BSK_4H_MCP1: BioMAP Diversity Plus: 4H Assay for Monocyte Chemoattractant Protein-1 (MCP1) Biomarker Activity (AID 2283018). Conditions: primary human endothelial cells (HUVEC); actives raise or lower the signal. In a few lines: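 ELISA read-out of MCP-1 from human vascular endothelial primary cells taken at 24 hours after compound exposure. Activity was fitted in both directions relative to DMSO, which served as negative control.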

Read-out in assay [8]: Human Leukocyte Antigen - DR isotype (HLADR), HLA-DRA (gene 3122)
Put plainly: BSK_3C_HLADR: BioMAP Diversity Plus: 3C Assay for Human Leukocyte Antigen - DR isotype (HLADR) Biomarker Activity (AID 2283019).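 As to outcome: ELISA of cell-surface HLA-DR on HUVEC 24 h after dosing.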 Conditions: primary human endothelial cells (HUVEC); actives raise or lower the signal. In short, it runs like this: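 Compound added to primary HUVEC cultures, 24 h incubation, then HLA-DR determined by ELISA; endpoint derived by bidirectional fitting relative to DMSO negative control.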

Read-out in assay [9]: Interleukin-8 (IL8), CXCL8 (gene 3576)
As to the kind of experiment: BSK_3C_IL8: BioMAP Diversity Plus: 3C Assay for Interleukin-8 (IL8) Biomarker Activity (AID 2283020). Conditions: primary human endothelial cells (HUVEC); actives raise or lower the signal. In short, it runs like this: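 ELISA read-out of IL-8 from human umbilical vein endothelium, measured 24 h after chemical dosing. Activity is expressed relative to DMSO negative control, with both increases and decreases fitted.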

Read-out in assay [10]: Monokine induced gamma interferon (MIG), CXCL9 (gene 4283)
Put plainly: BSK_3C_MIG: BioMAP Diversity Plus: 3C Assay for Monokine induced gamma interferon (MIG) Biomarker Activity (AID 2283021). The conditions noted are these: primary human endothelial cells (HUVEC); actives raise or lower the signal. In a few lines: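 Read-out is ELISA detection of MIG on human umbilical vein endothelial cells, taken 24 h after dosing. Gain or loss of signal was scored relative to DMSO controls using bidirectional curve fitting.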

For assay [11], the target named is human Vitamin D Receptor (VDR), VDR (gene 7421) (UniProt P11473). As to the kind of experiment: ATG_VDR_TRANS: Attagene TRANS-FACTORIAL HepG2 Assay for human Vitamin D Receptor (VDR) (AID 2283022; active = hit-call score of the fitted dose curve at least 0.9, where 1 is the maximum). In a few lines: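 Multiplexed TRANS reporter in HepG2; 24 h treatment; reporter mRNA by RT-PCR plus capillary electrophoresis; upregulation scored relative to DMSO.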
Sequence of human Vitamin D Receptor (VDR), VDR (gene 7421) (P11473 whole entry, looked up): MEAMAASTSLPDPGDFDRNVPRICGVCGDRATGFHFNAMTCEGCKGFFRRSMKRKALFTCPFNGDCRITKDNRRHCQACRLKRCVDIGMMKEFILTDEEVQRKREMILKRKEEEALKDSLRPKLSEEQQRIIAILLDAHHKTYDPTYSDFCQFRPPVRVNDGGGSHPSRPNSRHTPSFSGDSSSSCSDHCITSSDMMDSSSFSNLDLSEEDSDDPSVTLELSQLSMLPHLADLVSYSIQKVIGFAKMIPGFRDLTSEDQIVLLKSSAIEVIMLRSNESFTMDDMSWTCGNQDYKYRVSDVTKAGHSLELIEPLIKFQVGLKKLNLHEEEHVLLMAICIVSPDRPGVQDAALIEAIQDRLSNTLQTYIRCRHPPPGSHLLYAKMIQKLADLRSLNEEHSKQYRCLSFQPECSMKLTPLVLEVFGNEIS

Assay [12] can be described thus: BSK_3C_SRB: Viability Assessment in the BioMAP Diversity Plus: 3C Assay (AID 2283023).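 Also: fitted both ways against DMSO so a hit may be signal rise or drop.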 The conditions noted are these: primary human endothelial cells (HUVEC). In a few lines:
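Overt cytotoxicity is gauged in parallel confluent HUVEC cultures by SRB total-protein staining at the time of biomarker measurement, 24 h after dosing. Gain or loss of signal is fitted versus DMSO.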

Read-out in assay [13]: Matrix Metallopeptidase 1 (MMP1), MMP1 (gene 4312)
Put plainly: BSK_BE3C_MMP1: BioMAP Diversity Plus: BE3C Assay for Matrix Metallopeptidase 1 (MMP1) Biomarker Activity (AID 2283024). Conditions: primary human bronchial epithelial cells; actives raise or lower the signal. In a few lines: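 Human bronchial epithelial cells (BE3C system) exposed to compound for 24 h; MMP1 then quantified by ELISA. Activity was fitted in both directions relative to DMSO.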

Assay [14] in a line: BSK_3C_Vis: BioMAP Diversity Plus: 3C Assay for Morphology Visualization (AID 2283025).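 Also: fitted both ways so gain or loss versus DMSO counts.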 The conditions noted are these: primary human endothelial cells (HUVEC). In short, it runs like this: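 Chemicals were added to primary human umbilical vein endothelium, cells were incubated 24 h, and morphology was then visualized by light microscopy. Gain or loss of signal was fitted bidirectionally relative to DMSO.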

Read-out in assay [15]: Pselectin, SELP (gene 6403)
Put plainly: BSK_4H_Pselectin: BioMAP Diversity Plus: 4H Assay for Pselectin Biomarker Activity (AID 2283026). The conditions noted are these: primary human endothelial cells (HUVEC); actives raise or lower the signal. In a few lines: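 ELISA read-out of P-selectin on human umbilical vein endothelium after 24 h of dosing. Values derive from bidirectional fitting relative to DMSO. Parallel SRB protein staining flagged overt cytotoxicity.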

Assay [16] is described as follows: BSK_4H_SRB: Viability Assessment in the BioMAP Diversity Plus: 4H Assay (AID 2283027).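 Also: cells exposed to compound for 24 h before staining.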 Conditions: primary human endothelial cells (HUVEC). In short, it runs like this:
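Human umbilical vein endothelial cells were dosed with chemical and, after 24 h, fixed with 10% TCA, stained with 0.1% sulforhodamine B, and read at 560 nm to give total protein as a cytotoxicity measure. Bidirectional fitting relative to DMSO control.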

Assay [17] in a line: BSK_BE3C_SRB: Viability Assessment in the BioMAP Diversity Plus: BE3C Assay (AID 2283028).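 As to AC50: fitted both ways so AC50 may mark signal gain or loss versus DMSO.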 Conditions: primary human bronchial epithelial cells. In short, it runs like this: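 SRB total-protein staining (0.1%, after TCA fixation) of chemically dosed human bronchial epithelial primary cells at 24 h; DMSO serves as the negative control for bidirectional curve fitting.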
Read-out in assay [18]: Thrombomodulin, THBD (gene 7056)
As to the kind of experiment: BSK_3C_Thrombomodulin: BioMAP Diversity Plus: 3C Assay for Thrombomodulin Biomarker Activity (AID 2283029). The conditions noted are these: primary human endothelial cells (HUVEC); actives raise or lower the signal. In a few lines: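 Read-out is ELISA of thrombomodulin on human umbilical vein endothelium 24 h after chemical dosing. Gain or loss of signal is scored relative to DMSO. Overt cytotoxicity is checked in parallel cultures by sulforhodamine B staining.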

Read-out in assay [19]: Urokinase-type plasminogen activator receptor (uPAR), PLAUR (gene 5329)
As to the kind of experiment: BSK_4H_uPAR: BioMAP Diversity Plus: 4H Assay for Urokinase-type plasminogen activator receptor (uPAR) Biomarker Activity (AID 2283030). The conditions noted are these: primary human endothelial cells (HUVEC); actives raise or lower the signal. In short, it runs like this: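 Endpoint derived via bidirectional curve fitting against DMSO baseline; readout was ELISA detection of uPAR on umbilical vein endothelial cells at 24 h post-treatment, with SRB-stained parallel cultures assessing cytotoxicity.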

In assay [20] the target is human Retinoid X Receptor beta (RXRb), RXRB (gene 6257) (UniProt P28702). As to the kind of experiment: ATG_RXRb_TRANS: Attagene TRANS-FACTORIAL HepG2 Assay for human Retinoid X Receptor beta (RXRb) (AID 2283013; active = hit-call score of the fitted dose curve at least 0.9, where 1 is the maximum). In short, it runs like this: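 Transfect HepG2 with GAL4-UAS multi-reporter constructs (chimeric NR-Gal4, TRANS format); dose compound 24 h; isolate RNA, RT-PCR, FAM primer extension, HpaI digest; quantify by capillary electrophoresis; positive direction vs DMSO.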
Sequence of human Retinoid X Receptor beta (RXRb), RXRB (gene 6257) (P28702 whole entry, looked up, the tested form may be a part): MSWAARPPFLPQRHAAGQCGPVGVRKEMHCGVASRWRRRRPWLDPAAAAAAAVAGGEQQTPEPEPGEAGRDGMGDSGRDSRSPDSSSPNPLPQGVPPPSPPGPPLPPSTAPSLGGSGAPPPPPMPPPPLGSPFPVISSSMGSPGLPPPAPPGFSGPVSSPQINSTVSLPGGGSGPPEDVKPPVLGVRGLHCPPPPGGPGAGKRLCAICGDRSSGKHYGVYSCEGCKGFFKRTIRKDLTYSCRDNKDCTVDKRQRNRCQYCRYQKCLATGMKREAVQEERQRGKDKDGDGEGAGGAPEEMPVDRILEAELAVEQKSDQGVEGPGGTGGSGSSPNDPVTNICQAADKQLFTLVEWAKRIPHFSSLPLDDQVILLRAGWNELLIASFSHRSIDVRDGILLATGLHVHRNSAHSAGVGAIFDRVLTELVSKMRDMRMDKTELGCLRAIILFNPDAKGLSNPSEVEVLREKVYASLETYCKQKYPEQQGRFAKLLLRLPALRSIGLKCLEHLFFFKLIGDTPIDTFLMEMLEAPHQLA

The structures appear in SMILES notation. Inconclusive results are not listed. More than one record can exist for a structure, and the calls need not agree. Calls of active or inactive are those of the source. The calls were made as follows, unless noted: active = hit-call score of the fitted dose curve at least 0.9, where 1 is the maximum; inactive = score below 0.9.

Sequence of human RAR-related Orphan Receptor gamma (RORg), RORC (gene 6097) (P51449 whole entry, looked up, the tested form may be a part): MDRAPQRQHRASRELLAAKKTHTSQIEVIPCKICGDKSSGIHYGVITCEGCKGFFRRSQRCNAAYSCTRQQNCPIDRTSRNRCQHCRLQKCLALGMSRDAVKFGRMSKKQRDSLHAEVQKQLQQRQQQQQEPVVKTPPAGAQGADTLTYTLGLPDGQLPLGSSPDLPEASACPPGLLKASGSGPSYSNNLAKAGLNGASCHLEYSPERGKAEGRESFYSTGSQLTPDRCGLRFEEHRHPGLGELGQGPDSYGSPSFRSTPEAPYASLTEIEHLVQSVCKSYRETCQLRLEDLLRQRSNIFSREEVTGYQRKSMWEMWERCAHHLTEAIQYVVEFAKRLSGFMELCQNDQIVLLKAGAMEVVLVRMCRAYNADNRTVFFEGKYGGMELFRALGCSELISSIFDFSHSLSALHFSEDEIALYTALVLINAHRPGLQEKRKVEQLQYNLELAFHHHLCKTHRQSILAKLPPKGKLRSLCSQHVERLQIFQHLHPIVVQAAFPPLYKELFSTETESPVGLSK
Sequence of E-selectin (Homo sapiens) (P16581 whole entry, looked up): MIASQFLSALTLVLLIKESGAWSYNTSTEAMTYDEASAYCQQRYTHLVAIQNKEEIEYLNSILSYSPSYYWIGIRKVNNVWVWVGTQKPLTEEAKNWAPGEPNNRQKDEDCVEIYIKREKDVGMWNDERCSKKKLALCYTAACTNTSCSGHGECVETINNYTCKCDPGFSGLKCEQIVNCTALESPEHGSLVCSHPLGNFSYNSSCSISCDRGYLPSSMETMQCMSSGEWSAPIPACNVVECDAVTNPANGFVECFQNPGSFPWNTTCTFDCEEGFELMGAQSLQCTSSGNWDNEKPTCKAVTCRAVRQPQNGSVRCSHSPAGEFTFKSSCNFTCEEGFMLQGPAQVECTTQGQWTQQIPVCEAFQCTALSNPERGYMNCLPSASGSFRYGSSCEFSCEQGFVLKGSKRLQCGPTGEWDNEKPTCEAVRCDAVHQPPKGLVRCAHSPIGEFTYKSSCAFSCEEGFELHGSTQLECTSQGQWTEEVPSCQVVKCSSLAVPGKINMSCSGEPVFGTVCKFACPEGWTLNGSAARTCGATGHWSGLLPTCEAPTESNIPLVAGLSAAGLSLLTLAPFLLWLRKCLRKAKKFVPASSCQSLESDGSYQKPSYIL
Sequence of Retinoic acid receptor RXR-alpha (Homo sapiens) (P19793 whole entry, looked up, the tested form may be a part): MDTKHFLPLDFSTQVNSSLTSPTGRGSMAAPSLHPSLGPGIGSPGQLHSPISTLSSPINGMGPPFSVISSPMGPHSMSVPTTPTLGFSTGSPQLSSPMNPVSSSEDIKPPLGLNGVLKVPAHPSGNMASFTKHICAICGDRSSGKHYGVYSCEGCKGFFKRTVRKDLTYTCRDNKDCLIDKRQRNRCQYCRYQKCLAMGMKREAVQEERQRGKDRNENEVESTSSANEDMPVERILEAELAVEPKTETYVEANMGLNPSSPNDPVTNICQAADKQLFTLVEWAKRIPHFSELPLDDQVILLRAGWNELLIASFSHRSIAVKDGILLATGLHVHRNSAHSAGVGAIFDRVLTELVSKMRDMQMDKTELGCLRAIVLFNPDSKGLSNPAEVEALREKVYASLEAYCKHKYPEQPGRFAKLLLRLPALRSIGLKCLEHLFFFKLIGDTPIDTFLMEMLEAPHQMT

The AC50 is the concentration giving half of the maximal activity seen. Consider `COc1cc(C(C)C)c2c(c1)S(=O)(=O)N(COc1cc(=O)n3cccc(OCCN4CCCCC4)c3n1)C2=O`, for which the AC50 was 3.78 µM (active) in assay [1]; 6.54 µM (active) in assay [4]; 8.48 µM (active) in [5]; 8.31 µM (active) in [8]; 5 µM (active) in assay [15]; 8.23 µM (active) in [17]. The half-maximal activity concentration (AC50) in assay [19] was 4.05 µM (active). For the same molecule, the call in [2], in [3], in assay [6], in assay [7], in [9] and in [10] was inactive. Besides, the outcome in assay [11], in assay [12], in assay [13], in assay [14], in assay [16] and in assay [18] was inactive.
As for `CCCCCCCC1CCC(=O)O1` (stereo not given), the outcome in [1], in assay [2], in assay [20], in [4], in assay [5] and in [7] was inactive. For the same molecule, the outcome in [8], in [9], in assay [10], in [12], in assay [13] and in [14] was inactive. In addition, the result in assay [15], in [16], in assay [17], in [18] and in assay [19] was inactive.
Turning to `O=C(O)[C@H](O)[C@@H](O)C(=O)O`, the molecule was called inactive in [1], in assay [2], in assay [20], in assay [3], in assay [5] and in assay [7]. Besides, the outcome in assay [8], in assay [9], in assay [10], in [12], in assay [13] and in assay [14] was inactive. The outcome in assay [15], in [16], in assay [17], in assay [18] and in assay [19] was inactive.
On to `CCCCCCCCCC`, for which the molecule was classed as inactive in assay [1], in assay [2], in assay [20], in assay [5], in assay [7] and in [8]. The outcome in [9], in assay [10], in [11], in assay [12], in assay [13] and in assay [14] was inactive. Besides, the result in assay [15], in assay [16], in assay [17], in assay [18] and in assay [19] was inactive.
In the case of `O=C(Cl)C(F)(F)C(F)(F)C(F)(F)C(=O)Cl`, the molecule was called inactive in assay [1], in [2], in assay [20], in [4], in assay [5] and in [7]. The result in [8], in assay [9], in assay [10], in assay [11], in assay [12] and in assay [13] was inactive. Further, the result in [15], in assay [16], in assay [17], in [18] and in assay [19] was inactive.
`OCc1ccccc1`: the molecule was called inactive in [1], in assay [2], in assay [3], in assay [5], in [6] and in [7]. Also, the outcome in assay [8], in assay [9], in assay [10], in assay [12], in assay [13] and in assay [14] was inactive. The result in assay [15], in assay [16], in assay [17], in assay [18] and in assay [19] was inactive. Moreover, the AC50 in [2] was 5.67 µM (active); in assay [20], 1.09 µM (active).
With `Cc1nccn1-c1ccc(Sc2cccc(C3(C(N)=O)CCOCC3)c2)cc1`, the molecule was called inactive in assay [1], in assay [2], in assay [3], in [4], in assay [6] and in assay [10]. The result in assay [14], in assay [15], in assay [16], in assay [17] and in assay [19] was inactive. The AC50 in [5] was 10.8 µM (active); in assay [7], 4.95 µM (active); in assay [8], 7.74 µM (active); in [9] it was 11 µM (active); in assay [11], 38 µM (active); in assay [12], 9.18 µM (active). The AC50 in [13] was 8.1 µM (active); in assay [18], 8.22 µM (active).
